The assay is described as follows: restorers of sdo1-deficient yeast growth – S. cerevisiae, bone marrow failure model, primary screen (AID 817).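 Further: z-score against mean and SD of all compound wells on the same plate.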 To be noted: S. cerevisiae sdo1-depleted JHY4D growth rescue, at 10 µM, stronger effect = higher value, pdr5 snq2 efflux-pump mutant strain.
The mark [1] stands for this setting: OD600, measured here: growth rescue at 24 h.

The structures appear in SMILES notation. Out of some 140,000 compounds screened, about 300 (0.21%) were called active.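 How the source made its calls: active means z-score above 3 at both the 24 hr and the 30 hr optical density reads; inactive means the rest, inconclusive results apart.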 Many of the other results were omitted from the sample, so actives are more common in it than they were.

Turning to `Cc1cc(C(=O)NNC(=S)NC(C)c2ccccc2)cs1` (stereo not given), the z-score (OD600 30 h) is 0.17 (inactive) and the z-score under setting [1] is -0.18.

Take `Cc1nc(CC(=O)NNS(=O)(=O)c2ccc(F)c(Cl)c2)cs1`: the z-score is -0.8 (inactive) (OD600 30 h) and -1.4 under setting [1].

As to `O=C(NCc1cccs1)C(=O)NCC1OCCCN1S(=O)(=O)c1ccc(F)cc1` (stereo not given), the z-score by setting is: (OD600 30 h) -0.71 (inactive); under setting [1], -1.35.

Turning to `COc1ccc(-c2csc(NC(=O)COC(=O)c3ccc(Br)o3)n2)cc1`, the z-score is 1.63 (inactive) (OD600 30 h) and 1.52 under setting [1].

Consider `COC(=O)c1c(NC(=O)CN2C(=O)NC(CCc3ccccc3)C2=O)sc2c1CCCCC2` (stereo not given), for which the z-score (OD600 30 h) is 0.43 (inactive) and the z-score under setting [1] is 0.79.

On to `Cc1nc2scc(-c3cccs3)c2c(=O)n1N`, for which the z-score reads like this: (OD600 30 h) 0.14 (inactive); under setting [1], -0.79.

With `CC(Oc1ccccc1F)C(=O)NN` (stereo not given), the z-score (OD600 30 h) is -0.12 (inactive) and the z-score under setting [1] is -0.98.

As for `CC(=O)Nc1ccc(S(=O)(=O)NC2(C(F)(F)F)C(=O)Nc3c2c(=O)[nH]c(=O)n3Cc2ccccc2)cc1` (stereo not given), the z-score reads like this: (OD600 30 h) 0.9 (inactive); under setting [1], -0.08.

Turning to `CCOC(=O)C(C)Sc1nnc(CSc2nc3nc(C)cc(C)n3n2)o1` (stereo not given), the z-score by setting is: (OD600 30 h) 0.4 (inactive); under setting [1], 0.13.

With `Cc1[nH]c2ccccc2c1/C=N/NC(=O)CNC(=O)c1ccc2c(c1)OCO2`, the z-score was 1.92 (inactive) (OD600 30 h) and 3.35 under setting [1].

Turning to `O=C(COC(=O)c1ccc(Oc2ccccc2)cc1)Nc1nnc(-c2ccccc2)o1`, the z-score is, setting by setting: (OD600 30 h) 0.36 (inactive); under setting [1], -0.67.

Regarding `COc1cccc(-c2nnc(NC(=O)c3ccc(S(=O)(=O)N(CC(C)C)CC(C)C)cc3)o2)c1`, the z-score (OD600 30 h) is 5.73 (active) and the z-score under setting [1] amounted to 8.93.

On to `COc1cccc(NC(=O)CN(C)S(=O)(=O)c2ccc(C)cc2)c1`, for which the z-score by setting is: (OD600 30 h) -1.24 (inactive); under setting [1], -0.78.

As to `c1cncc(-c2nnc3n2C2(CCCCC2)Cc2ccccc2-3)c1`, the z-score reads like this: (OD600 30 h) -0.05 (inactive); under setting [1], -0.69.

With `COC(=O)c1sccc1NC(=O)COc1ccc(Cl)cc1`, the z-score is -0.81 (inactive) (OD600 30 h) and 0.03 under setting [1].

On to `CC(C)CC(CO)N1CCN(C(=O)c2ccc(Cl)cc2Cl)CCC1=O` (stereo not given), for which the z-score (OD600 30 h) was 0.36 (inactive) and the z-score under setting [1] came out at -0.56.

On to `COc1cc(OC)nc(S(C)(=O)=O)n1`, for which the z-score (OD600 30 h) is 3.91 (active) and the z-score under setting [1] is 4.26.

Regarding `CS(=O)(=O)Nc1ccc(C(=O)N2CCCC2)cc1`, the z-score (OD600 30 h) was 8.85 (active) and the z-score under setting [1] came out at 8.64.

With `CCN(CC)c1ccc(C(=O)N/N=C(\C)c2cccc(OC)c2)cc1`, the z-score was 0.86 (inactive) (OD600 30 h) and 0.18 under setting [1].

Regarding `CCN(CC)S(=O)(=O)c1cc([N+](=O)[O-])ccc1N=Nc1c(O)n(C)c2ccccc12`, the z-score (OD600 30 h) was -0.62 (inactive) and the z-score under setting [1] was 0.64.

As for `Cc1ccc(N=C2NC(=O)c3cccc([N+](=O)[O-])c32)cc1`, the z-score runs as follows: (OD600 30 h) 0.32 (inactive); under setting [1], 0.33.

For `O=C(Nn1c(-c2ccc(Cl)cc2)nc2ccccc2c1=O)c1cccnc1Cl`, the z-score is 0.6 (inactive) (OD600 30 h) and 0.56 under setting [1].

In the case of `COc1ccc(/C(C)=N/Nc2cc(C(F)(F)F)ccc2Cl)c(OC)c1`, the z-score is, setting by setting: (OD600 30 h) -0.18 (inactive); under setting [1], -0.33.

As to `COc1ccc(/C(C)=N/NC(=O)CCC(=O)Nc2ccc(Cl)cc2Cl)c(OC)c1`, the z-score (OD600 30 h) was 5.63 (active) and the z-score under setting [1] was 5.64.

Consider `CCOC(=O)C1=C(c2ccc(OC)cc2)C(=O)c2ccccc2C1=O`, for which the z-score runs as follows: (OD600 30 h) -1.39 (inactive); under setting [1], -0.65.

Regarding `CCCCC(NS(=O)(=O)c1ccc(C)cc1)C(=O)Oc1ccc2c3c(c(=O)oc2c1)CCC3` (stereo not given), the z-score reads like this: (OD600 30 h) 3.73 (inactive); under setting [1], 0.78.

`Cc1ccc(/C=N/NC(=O)CNC(=O)COc2ccccc2)o1`: the z-score (OD600 30 h) is 1.11 (inactive) and the z-score under setting [1] stood at 1.1.

For the compound `COc1ccc2c(Cl)c(-c3nnco3)sc2c1`, the z-score reads like this: (OD600 30 h) -1.26 (inactive); under setting [1], -0.79.

In the case of `Cc1cc(Cl)ccc1OCCCC(=O)NCc1ccncc1`, the z-score (OD600 30 h) was -0.45 (inactive) and the z-score under setting [1] is -0.98.

As to `Cc1ccc(C(=O)c2ccc(N3CCN(C)CC3)c([N+](=O)[O-])c2)cc1`, the z-score reads like this: (OD600 30 h) 1.82 (inactive); under setting [1], 1.21.

In the case of `O=C(NNC1=NCCC1)c1cccc(S(=O)(=O)N2CCCCC2)c1`, the z-score reads like this: (OD600 30 h) 1.39 (inactive); under setting [1], 1.17.

As to `COc1ccc(NC(=S)NC2CCS(=O)(=O)C2)cc1` (stereo not given), the z-score is, setting by setting: (OD600 30 h) -0.13 (inactive); under setting [1], -0.11.

As for `Cc1c(Cl)cccc1NC(=O)Nc1ccc(C(=O)N2CCCC2)cc1`, the z-score is, setting by setting: (OD600 30 h) 0.9 (inactive); under setting [1], -0.18.

In the case of `Clc1cccc(CN2COc3c(cc(Cl)c4cccnc34)C2)c1`, the z-score (OD600 30 h) was -1.42 (inactive) and the z-score under setting [1] came out at 1.02.

With `O=C(/C=C/c1cccc([N+](=O)[O-])c1)NCCSCc1ccco1`, the z-score reads like this: (OD600 30 h) -0.03 (inactive); under setting [1], -0.07.

Regarding `Cc1ccc2[nH]c(C(=O)O)c(NC(=O)c3ccccc3[N+](=O)[O-])c2c1`, the z-score runs as follows: (OD600 30 h) 1.28 (inactive); under setting [1], 1.83.

Consider `COc1cc(CC(=O)N/N=C/c2ccccc2)c([N+](=O)[O-])cc1OC`, for which the z-score (OD600 30 h) is 0.66 (inactive) and the z-score under setting [1] is 0.79.

For `Cc1c(C(=O)NCCCc2ccccc2)cccc1[N+](=O)[O-]`, the z-score is, setting by setting: (OD600 30 h) -0.72 (inactive); under setting [1], -1.83.

Regarding `c1ccc(C2CNCc3c2ccc2ccccc32)cc1` (stereo not given), the z-score by setting is: (OD600 30 h) -0.88 (inactive); under setting [1], -1.37.

As for `CCOc1ccccc1C1CC(c2cccc(NS(C)(=O)=O)c2)=NN1C(=O)c1ccccc1` (stereo not given), the z-score is, setting by setting: (OD600 30 h) -0.43 (inactive); under setting [1], -0.52.

With `CN(C)/C(=N\OC(=O)c1ccccc1)c1nonc1N`, the z-score by setting is: (OD600 30 h) -0.17 (inactive); under setting [1], 0.24.

On to `Cc1sc2ncnc(Sc3nc4ccccc4s3)c2c1C`, for which the z-score by setting is: (OD600 30 h) 0.02 (inactive); under setting [1], -0.34.

As for `CCOc1ccc(S(=O)(=O)N/N=C(\C)c2ccc(Cl)c(Cl)c2Cl)cc1`, the z-score is 1.17 (inactive) (OD600 30 h) and 1.85 under setting [1].

For the compound `COc1ccc(C2Nc3ccccc3C(=O)N2c2ccc(Cl)cc2)cc1Cn1cc([N+](=O)[O-])cn1` (stereo not given), the z-score by setting is: (OD600 30 h) -0.41 (inactive); under setting [1], -0.21.

Regarding `CCc1ccc(C2N3CC4([N+](=O)[O-])CN2CC([N+](=O)[O-])(C3)C4(C)C)cc1` (stereo not given), the z-score by setting is: (OD600 30 h) 1.48 (inactive); under setting [1], 1.35.

Regarding `O=C(NN1C(=O)C2C3C=CC(O3)C2C1=O)c1ccncc1` (stereo not given), the z-score is 0.24 (inactive) (OD600 30 h) and -0.88 under setting [1].

Take `O=S(=O)(NCC1CCCO1)c1cnc(Cl)c(Cl)c1` (stereo not given): the z-score by setting is: (OD600 30 h) 1.1 (inactive); under setting [1], 0.93.

As for `O=C(CSc1ccc(C(F)(F)F)cc1[N+](=O)[O-])NCCOc1ccccc1`, the z-score is -0.75 (inactive) (OD600 30 h) and -0.39 under setting [1].

On to `COc1ccc(C(C[N+](=O)[O-])n2nc(C)cc2C)cc1` (stereo not given), for which the z-score runs as follows: (OD600 30 h) -2.03 (inactive); under setting [1], -0.33.

In the case of `COc1cc(OC)nc(NC(=O)CCl)n1`, the z-score (OD600 30 h) was -0.13 (inactive) and the z-score under setting [1] is -1.15.

The values are drawn from PubChem BioAssay AID817 (Emory University Molecular Libraries Screening Center, 2007).
